According to PubChem BioAssay AID1159580 (chemical genetic matrix, 2015):
Screen size: about 5,500 compounds; about 2,000 (36%) were called active. Another 18% or so got no clear call; they are omitted. Rule as the data show it: active = normalized growth mostly below about 0.91 (no sharp cut-off); inconclusive = no clear call, values can overlap the other calls; inactive = mostly above about 0.92. The list shows a part of the results.

Assay: chemical genetic growth profiling, strain panel (AID 1159580);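 also: tested at 20 µM; growth read once vehicle control cultures reached saturation at 30 °C; 1 = growth at the plate median or of vehicle wells; lower values mean less growth of the strain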
Settings: S. cerevisiae deletion strains, growth OD
[1] = locus YAR019C, strain CDC15, stronger effect = lower value
[2] = locus YBL105C, strain PKC1, stronger effect = lower value
[3] = locus YBR135W, strain CKS1, stronger effect = lower value
[4] = locus YBR136W, strain MEC1, stronger effect = lower value
[5] = locus YBR160W, strain CDC28, stronger effect = lower value
[6] = locus YDL017W, strain CDC7, stronger effect = lower value
[7] = locus YDL028C, strain MPS1, stronger effect = lower value
[8] = locus YDL101C, strain DUN1, stronger effect = lower value
[9] = locus YDL108W, strain KIN28, stronger effect = lower value
[10] = locus YDL132W, strain cdc53, stronger effect = lower value
[11] = locus YDL214C, strain PRR2, stronger effect = lower value
[12] = locus YDR052C, strain DBF4, stronger effect = lower value
[13] = locus YDR054C, strain cdc34, stronger effect = lower value
[14] = locus YDR226W, strain ADK1, stronger effect = lower value
[15] = locus YDR477W, strain SNF1, stronger effect = lower value
[16] = locus YER123W, strain YCK3, stronger effect = lower value
[17] = locus YER133W, strain GLC7, stronger effect = lower value
[18] = locus YFL009W, strain cdc4, stronger effect = lower value
[19] = locus YFL029C, strain CAK1, stronger effect = lower value
[20] = locus YFR003C, strain YPI1, stronger effect = lower value
[21] = locus YFR019W, strain FAB1, stronger effect = lower value
[22] = locus YFR028C, strain CDC14, stronger effect = lower value
[23] = locus YGR040W, strain KSS1, stronger effect = lower value
[24] = locus YGR052W, strain FMP48, stronger effect = lower value
[25] = locus YGR092W, strain DBF2, stronger effect = lower value
[26] = locus YHR030C, strain SLT2, stronger effect = lower value
[27] = locus YHR079C, strain IRE1, stronger effect = lower value
[28] = locus YHR082C, strain KSP1, stronger effect = lower value
[29] = locus YHR205W, strain SCH9, stronger effect = lower value
[30] = locus YIL147C, strain SLN1, stronger effect = lower value
[31] = locus YJL095W, strain BCK1, stronger effect = lower value
[32] = locus YJL128C, strain PBS2, stronger effect = lower value
[33] = locus YJL157C, strain FAR1, stronger effect = lower value
[34] = locus YJR016C, strain ILV3, stronger effect = lower value
[35] = locus YJR066W, strain TOR1 (second series), stronger effect = lower value
[36] = locus YJR066W, strain TOR1, stronger effect = lower value
[37] = locus YKL048C, strain ELM1, stronger effect = lower value
[38] = locus YKL067W, strain YNK1, stronger effect = lower value
[39] = locus YKL101W, strain HSL1, stronger effect = lower value
[40] = locus YKL193C, strain SDS22, stronger effect = lower value
[41] = locus YKL203C, strain TOR2, stronger effect = lower value
[42] = locus YLR113W, strain HOG1, stronger effect = lower value
[43] = locus YLR133W, strain CKI1, stronger effect = lower value
[44] = locus YLR403W, strain SFP1, stronger effect = lower value
[45] = locus YML070W, strain DAK1, stronger effect = lower value
[46] = locus YMR001C, strain CDC5, stronger effect = lower value
[47] = locus YMR205C, strain PFK2 (second series), stronger effect = lower value
[48] = locus YMR277W, strain FCP1, stronger effect = lower value
[49] = locus YNL006W, strain LST8, stronger effect = lower value
[50] = locus YNL020C, strain ARK1, stronger effect = lower value
[51] = locus YNL161W, strain CBK1, stronger effect = lower value
[52] = locus YNL183C, strain NPR1, stronger effect = lower value
[53] = locus YNL207W, strain RIO2, stronger effect = lower value
[54] = locus YNL222W, strain SSU72, stronger effect = lower value
[55] = locus YNL307C, strain MCK1 (second series), stronger effect = lower value
[56] = locus YOL078W, strain AVO1, stronger effect = lower value
[57] = locus YOL136C, strain PFK27, stronger effect = lower value
[58] = locus YOR061W, strain CKA2, stronger effect = lower value
[59] = locus YOR119C, strain RIO1, stronger effect = lower value
[60] = locus YOR231W, strain MKK1, stronger effect = lower value
[61] = locus YOR329C, strain SCD5, stronger effect = lower value
[62] = locus YPL031C, strain PHO85, stronger effect = lower value
[63] = locus YPL153C, strain RAD53, stronger effect = lower value
[64] = locus YPL204W, strain HRR25, stronger effect = lower value
[65] = locus YPL209C, strain IPL1, stronger effect = lower value
[66] = locus YPL256C, strain CLN2, stronger effect = lower value
[67] = locus YPR025C, strain CCL1, stronger effect = lower value
[68] = locus YPR106W, strain ISR1, stronger effect = lower value
[69] = locus YPR111W, strain DBF20, stronger effect = lower value
[70] = strain NNK1, stronger effect = lower value
[71] = strain TSCII, stronger effect = lower value

Measured: normalized growth

O=C(Nc1cc(Cl)cc(Cl)c1)Nc1cc(-c2cccs2)[nH]n1
inactive: [1] 0.957 | [2] 0.97 | [3] 0.958 | [4] 0.972 | [5] 0.959 | [6] 0.971 | [7] 0.964 | [8] 0.972 | [9] 0.97 | [10] 0.949 | [11] 0.826 | [12] 0.978 | [13] 0.95 | [14] 0.973 | [15] 0.85 | [16] 0.712 | [17] 0.864 | [18] 0.956 | [19] 0.956 | [20] 0.964 | [22] 0.967 | [23] 0.816 | [24] 0.916 | [25] 0.686 | [27] 0.734 | [28] 0.733 | [29] 0.796 | [30] 0.967 | [31] 0.739 | [32] 0.982 | [33] 0.849 | [34] 0.948 | [35] 0.8 | [36] 0.762 | [37] 0.89 | [38] 0.854 | [39] 0.861 | [40] 0.958 | [41] 0.872 | [43] 0.851 | [44] 0.806 | [45] 0.815 | [46] 0.965 | [47] 0.88 | [48] 0.959 | [49] 0.955 | [50] 0.854 | [51] 0.959 | [52] 0.772 | [53] 0.949 | [54] 0.957 | [55] 0.744 | [56] 0.954 | [57] 0.763 | [58] 0.891 | [59] 0.906 | [60] 0.817 | [61] 0.962 | [62] 0.791 | [63] 0.739 | [64] 0.669 | [65] 0.958 | [67] 0.963 | [68] 0.953 | [69] 0.947 | [70] 0.948 | [71] 0.961
active: [21] 0.759 | [26] 0.459 | [42] 0.825 | [66] 0.755

O=C(Nc1cc(Cl)cc(Cl)c1)Nc1cc(-c2ccco2)[nH]n1
inactive: [2] 0.935 | [3] 0.929 | [4] 0.935 | [5] 0.942 | [6] 0.95 | [7] 0.937 | [9] 0.938 | [12] 0.945 | [14] 0.94 | [20] 0.94 | [22] 0.935 | [30] 0.934 | [32] 0.944 | [34] 0.928 | [46] 0.935 | [51] 0.948 | [53] 0.894 | [54] 0.923 | [61] 0.951 | [65] 0.941 | [67] 0.93 | [68] 0.943 | [69] 0.944 | [70] 0.913
active: [10] 0.608 | [11] 0.293 | [13] 0.566 | [15] 0.294 | [16] 0.15 | [17] 0.269 | [19] 0.616 | [21] 0.147 | [23] 0.288 | [24] 0.23 | [25] 0.128 | [26] 0.103 | [27] 0.119 | [28] 0.209 | [29] 0.287 | [31] 0.112 | [33] 0.257 | [35] 0.129 | [36] 0.142 | [37] 0.454 | [38] 0.316 | [39] 0.38 | [41] 0.253 | [42] 0.146 | [43] 0.295 | [44] 0.229 | [45] 0.181 | [47] 0.496 | [48] 0.777 | [49] 0.839 | [50] 0.3 | [52] 0.169 | [55] 0.202 | [57] 0.166 | [58] 0.322 | [59] 0.245 | [60] 0.115 | [62] 0.204 | [63] 0.145 | [64] 0.163 | [66] 0.14

S=C(Nc1cc(-c2cccs2)[nH]n1)Nc1ccccc1Cl
inactive: [1] 0.93 | [2] 0.938 | [3] 0.934 | [4] 0.934 | [5] 0.943 | [6] 0.938 | [7] 0.932 | [8] 0.945 | [9] 0.938 | [10] 0.955 | [11] 0.825 | [12] 0.942 | [13] 0.916 | [14] 0.939 | [15] 0.816 | [16] 0.755 | [17] 0.809 | [18] 0.929 | [19] 0.925 | [20] 0.934 | [21] 0.859 | [22] 0.932 | [23] 0.819 | [24] 0.908 | [25] 0.796 | [27] 0.842 | [28] 0.821 | [29] 0.813 | [30] 0.93 | [31] 0.748 | [32] 0.908 | [33] 0.836 | [34] 0.935 | [35] 0.778 | [36] 0.773 | [37] 0.885 | [38] 0.835 | [39] 0.891 | [40] 0.917 | [41] 0.866 | [43] 0.858 | [44] 0.827 | [45] 0.834 | [46] 0.927 | [47] 0.877 | [48] 0.93 | [49] 0.937 | [50] 0.837 | [51] 0.938 | [52] 0.803 | [53] 0.913 | [54] 0.939 | [55] 0.746 | [56] 0.932 | [57] 0.859 | [58] 0.859 | [59] 0.88 | [60] 0.829 | [61] 0.935 | [62] 0.8 | [63] 0.804 | [64] 0.791 | [65] 0.942 | [67] 0.936 | [68] 0.932 | [69] 0.942 | [70] 0.94 | [71] 0.936
active: [26] 0.616 | [42] 0.739 | [66] 0.72
